“And” between values parts separate entries of the source, which are not always exact repeats. Equal entries are not always repeated. Inconclusive results are not listed. The source made the active and inactive calls.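 How the source made its calls, unless noted: active means thallium flux through the channel raised or lowered by more than 3 SD from vehicle-only wells, actives on both sides; inactive means the rest.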

Experimental findings from PubChem BioAssay are described below.

Assay [1] concerns the target ATP-dependent translocase ABCB1 (Homo sapiens) (UniProt P08183). The assay is described as follows: P-glycoprotein substrate transport blockade – cell-based (AID 377; in the data active means fluorescence slope change above about 50%). As to conditions: MDR1-expressing cells, fluorescent substrate accumulation slope; stronger effect = higher value; concentration not given here.
A short description of assay [2]: GFP-Q80 aggregate reduction, neuronal-like cells, cell-based, NGF-treated PC12, GFPQ80 (AID 1614).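 Further: lower means fewer inclusions and 0 means no inclusions at all.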 As to conditions: PC12 NGF-treated GFP-polyQ80 inclusion reduction.
Assay [3] is described as follows: signal quenchers or enhancers, Cy5 substrate/SSB – biochemical, NIH Clinical Collection, E. coli SSB, artefact control for HCV NS3 helicase inhibitor project (AID 743268; call rule not given here). As to conditions: Cy5-oligo bound E. coli SSB, fluorescence interference.
The nature of assay [4]: viability loss in pontine glioma line – cell-based, SU-DIPG-XIII, MIPE4.0, CellTiter-Glo, qHTS, dose response (AID 1347061; cut-off not given, nearly all actives have AC50 up to about 37 µM;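 further: cells exposed to compound for 48 hours before readout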). Particulars: CellTiter-Glo ATP luminescence.
A short description of assay [5]: viability loss in pontine glioma line – cell-based, JHH-DIPG-1, MIPE4.0, CellTiter-Glo, qHTS, dose response (AID 1347062; cut-off not given, nearly all actives have AC50 up to about 27 µM). As to conditions: JHH-DIPG-1 viability, CellTiter-Glo ATP luminescence.
Assay [6] can be described thus: viability loss in pontine glioma line – cell-based, SU-DIPG-IV, MIPE4.0, CellTiter-Glo, qHTS, dose response (AID 1347063; cut-off not given, nearly all actives have AC50 up to about 30 µM;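 further: compound exposure lasted 48 hours before the viability readout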). As to conditions: CellTiter-Glo ATP luminescence.
Assay [7] relates to F380Y/beta1. Description: BK channel mutant inhibitors and activators – cell-based, U2OS BacMam, thallium flux, beta subunits, selectivity assay, profiling panel (AID 1259406).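 Further: initial slope of Thallos dye fluorescence rise after thallium is added; log ratio against the mean of 0.3% DMSO vehicle wells on the same plate.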 As to conditions: U2OS BacMam BK variants, at 30 µM.
The test system of assay [8] is F380Y/beta4. Described as above. As to conditions: U2OS BacMam BK variants, at 30 µM.
Assay [9] relates to R275C/beta4. Described as above. As to conditions: U2OS BacMam BK variants, at 30 µM.
The subject of assay [10] is R275C/Slo1WT/beta2. Described as above. Particulars: U2OS BacMam BK variants, at 30 µM.
The nature of assay [11]: growth inhibition of DIPG cells – cell-based, MIPE4.0 library, CellTiter-Glo luminescence, qHTS (AID 1347066; cut-off not given, nearly all actives have AC50 up to about 30 µM;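 further: cells exposed to compound for 48 hours before readout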). Particulars: SU-DIPG-VI viability, CellTiter-Glo ATP luminescence.
Assay [12] in a line: growth inhibition of DIPG cells – cell-based, MIPE5.0 library, qHTS (AID 1347068; cut-off not given, nearly all actives have IC50 up to about 30 µM). Particulars: SU-DIPG-XXV viability.
A short description of assay [13]: growth inhibition, single agent or in combination, cell-based, chromothripsis tumors, cisplatin or BGB combos (AID 1671449; in the data active means inhibition above about 80%;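 further: cells exposed for 96 hours; 0% = vehicle DMSO and 100% = killing by high DMSO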). As to conditions: LFS_MB_P medulloblastoma cells.
Assay [14] is described as follows: growth inhibition, single agent and combos, cell-based, chromothripsis tumors, cisplatin or BGB combos (AID 1671450; in the data active means inhibition above about 80%;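 further: cells exposed to compound for four days; 0% = vehicle DMSO and 100% = cell killing by high DMSO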). As to conditions: HDN33 neuroblastoma cells, stronger effect = higher value.
The nature of assay [15]: growth inhibition, single agents and combos, HTB85, cell-based, BGB or cisplatin IC20 combos, synergistic combos for chromothripsis tumors (AID 1671453; in the data active means inhibition above about 80%;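 further: cells exposed for 96 hours before readout; 0% = vehicle DMSO and 100% = high DMSO killing control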). Particulars: HTB85 osteosarcoma cells, drug combinations, stronger effect = higher value.
Assay [16] in a line: growth inhibition, MDA-MB-436, cell-based, BGB or cisplatin combos, synergistic combos for chromothripsis tumors (AID 1671458; call rule not given here;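 further: cells exposed for 96 hours; 0% = vehicle DMSO and 100% = killing by high DMSO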). Particulars: MDA-MB-436 breast carcinoma growth inhibition, drug combinations, stronger effect = higher value.
Assay [17] can be described thus: BT084 cell growth, single and combined drugs, ICGC_MB145, cisplatin and BGB IC40 combos (AID 1671461; in the data active means inhibition above about 80%;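 further: cells exposed to drugs for 96 hours; 0% = vehicle DMSO and 100% = high DMSO full killing control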). As to conditions: BT084 medulloblastoma cells, drug combinations, stronger effect = higher value.
Assay [18] can be described thus: RCMB18 cell growth, single agent and combined, cisplatin and BGB IC40 combos (AID 1671462; in the data active means inhibition above about 80%;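 further: cells exposed to compound for four days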). Particulars: RCMB18 medulloblastoma cells, stronger effect = higher value.
A short description of assay [19]: CRL1545 cell growth, single agent and combined, cisplatin and BGB IC20 combos (AID 1671464; in the data active means inhibition above about 80%;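 further: cells exposed to compound for 96 hours before readout; 0% = vehicle DMSO and 100% = high DMSO killing control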). As to conditions: CRL1545 osteosarcoma cells, stronger effect = higher value.
The mark [20] stands for this setting: measured here: with BGB IC20 combination, at 0.5 µM.
[21] abbreviates: measured here: with cisplatin IC20 combination, at 0.5 µM.

Chain of ATP-dependent translocase ABCB1 (Homo sapiens) (P08183 whole entry, looked up): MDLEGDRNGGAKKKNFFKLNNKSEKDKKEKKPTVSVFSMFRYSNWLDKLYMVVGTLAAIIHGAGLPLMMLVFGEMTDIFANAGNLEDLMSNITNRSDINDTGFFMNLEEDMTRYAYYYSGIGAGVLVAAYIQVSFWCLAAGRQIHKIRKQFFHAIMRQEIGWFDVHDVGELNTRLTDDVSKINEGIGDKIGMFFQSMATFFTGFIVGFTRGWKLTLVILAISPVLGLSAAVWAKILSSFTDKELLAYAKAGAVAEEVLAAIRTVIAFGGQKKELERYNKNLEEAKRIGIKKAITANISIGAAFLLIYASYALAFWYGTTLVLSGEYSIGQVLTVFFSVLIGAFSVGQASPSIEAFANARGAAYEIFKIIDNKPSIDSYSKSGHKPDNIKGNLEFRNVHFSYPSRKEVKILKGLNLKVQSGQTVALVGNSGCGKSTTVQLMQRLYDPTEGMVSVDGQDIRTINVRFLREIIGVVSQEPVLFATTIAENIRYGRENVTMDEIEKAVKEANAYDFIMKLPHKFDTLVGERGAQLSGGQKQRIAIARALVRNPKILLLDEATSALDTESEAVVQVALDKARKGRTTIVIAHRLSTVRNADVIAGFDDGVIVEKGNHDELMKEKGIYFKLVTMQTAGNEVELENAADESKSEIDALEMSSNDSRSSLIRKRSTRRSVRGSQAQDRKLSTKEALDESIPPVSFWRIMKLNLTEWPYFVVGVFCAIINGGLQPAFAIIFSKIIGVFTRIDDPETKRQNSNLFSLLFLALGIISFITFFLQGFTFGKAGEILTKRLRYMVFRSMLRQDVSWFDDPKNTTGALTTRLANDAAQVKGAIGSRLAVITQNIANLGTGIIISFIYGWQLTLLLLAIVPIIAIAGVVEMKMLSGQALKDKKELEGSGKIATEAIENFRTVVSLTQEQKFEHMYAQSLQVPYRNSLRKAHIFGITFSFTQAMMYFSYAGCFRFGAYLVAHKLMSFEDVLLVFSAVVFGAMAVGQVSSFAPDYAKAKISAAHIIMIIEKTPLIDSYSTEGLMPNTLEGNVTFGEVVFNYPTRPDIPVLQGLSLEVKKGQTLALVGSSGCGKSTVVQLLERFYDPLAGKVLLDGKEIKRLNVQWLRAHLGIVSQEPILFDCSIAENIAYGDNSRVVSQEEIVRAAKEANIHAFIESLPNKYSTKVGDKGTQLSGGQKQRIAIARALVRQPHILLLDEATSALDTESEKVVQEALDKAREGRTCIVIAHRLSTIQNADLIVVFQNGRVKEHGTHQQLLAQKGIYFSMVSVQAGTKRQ

Take `Cc1cc(NS(=O)(=O)c2ccc(N)cc2)no1`: the fluorescence slope change in assay [1] is 62% (active). This molecule also showed an inclusion score in [2] of 2. In addition, the fluorescence ratio in assay [3] is 1.03 (inactive). For the same molecule, in assay [4], the AC50 was 2.96 µM (active). Also, the result in assay [5] and in assay [6] was inactive. Further, the log fold change Tl+ flux in [7] was -0.0321 (inactive); in [8], -0.00222 (inactive); in assay [9], -0.0559 (inactive); in assay [10] it was -0.0702 (inactive).
On to `NC(=O)c1cccnc1`, for which the fluorescence ratio in assay [3] is 1.01 (inactive). Also, the molecule was called inactive in assay [5], in [6], in assay [11] and in assay [12]. Further, the log fold change Tl+ flux in [7] is -0.0163 (inactive); in assay [8], 0.00589 (inactive); in assay [9], 0.0149 (inactive); in [10], 0.0115 (inactive).
In assay [2], `COc1cc(Cc2cnc(N)nc2N)cc(OC)c1OC` came in with an inclusion score of 2. The fluorescence ratio in assay [3] is 0.97 (inactive). The log fold change Tl+ flux in [7] was 0.057 (inactive); in assay [8], 0.0143 (inactive); in assay [9], 0.00256 (inactive); in assay [10], 0.00876 (inactive).
For the molecule `CCn1cc(C(=O)O)c(=O)c2ccc(C)nc21`, the fluorescence slope change in [1] is 59.8% (active). Moreover, in [2], the inclusion score came out at 2. For the same molecule, in [3], the fluorescence ratio was 1.03 (inactive). The outcome in assay [4], in assay [5] and in assay [11] was inactive. Also, the inhibition in assay [13] (at 0.5 µM, stronger effect = higher value) was -12.4% (inactive) and -25.4% (inactive); in assay [13] (measured here: combination with BGB IC20, at 0.005 µM) it was -22.2% and -24.5%; in assay [13] (measured here: combination with BGB IC40, at 0.005 µM), 11.9% and -5.77%; in [13] (measured here: combination with BGB IC40, at 0.05 µM), 1.93% and -7.94%; in [13] (measured here: combination with cisplatin, at 0.5 µM, stronger effect = higher value), -11.7% and -31.6%; in [13] (measured here: combination with cisplatin, at 5 µM, stronger effect = higher value) it was -6.26% and -18.6%. Moreover, the inhibition was -4.41% and 16.2% in [14] (BGB combo, at 5 µM); 3.94% (inactive) and 4.3% (inactive) in assay [14] (at 0.5 µM); -15% and -2.27% in [14] (cisplatin combo, at 5 µM); -7.56% and 11.7% in assay [14] (setting [20]); 7.18% and 9.4% in assay [14] (setting [21]); 11.6% and -22.5% in [14] (single agent, at 5 µM). The inhibition in assay [15] (at 0.5 µM) is -2.77% (inactive) and -11% (inactive); in assay [15] (measured here: with BGB IC20, at 0.5 µM) it was -12.2% and -35.2%; in [15] (measured here: with BGB IC20, at 5 µM) it was -14.2% and -15.8%; in assay [15] (measured here: with cisplatin IC20, at 0.5 µM), -1.63% and -0.143%; in assay [15] (measured here: with cisplatin IC20, at 5 µM) it was 17.1% and -0.249%; in assay [15] (single agent, at 5 µM), 22.3% and -3.38%. For the same molecule, the inhibition in assay [16] (at 0.5 µM) is -9.6% (inactive) and -19.2% (inactive); in assay [16] (measured here: BGB combination, at 0.5 µM), -10.5% and -16.3%; in [16] (measured here: BGB combination, at 5 µM) it was -0.497% and -4.71%; in assay [16] (measured here: cisplatin combination, at 0.5 µM), -19.6% and -33.6%; in assay [16] (measured here: cisplatin combination, at 5 µM), -0.491% and -16.4%; in assay [17] (at 0.5 µM) it was -9.05% (inactive) and -29.1% (inactive). The inhibition was -8.44% and -23.5% in assay [17] (cisplatin combination, at 0.5 µM); -55.2% and -59.3% in [17] (cisplatin combination, at 5 µM); 10.8% and -9.88% in [17] (measured here: BGB IC40 combination 0.05 uM, at 0.05 µM); -16.7% and -23% in assay [17] (single agent, at 5 µM); 1.01% (inactive) and -9.08% (inactive) in assay [18] (at 0.5 µM); 0.823% and 3.11% in assay [18] (cisplatin combo, at 5 µM). Besides, the inhibition was 11.9% and -0.784% in [18] (measured here: BGB IC40 combination, at 0.05 µM); -11.3% and -2.66% in assay [18] (measured here: combination with cisplatin, at 0.5 µM); -12.4% and -29.6% in assay [18] (single agent, at 5 µM); -14.9% (inactive) and -26.1% (inactive) in assay [19] (at 0.5 µM); -12.1% and -5.6% in assay [19] (setting [20]); -16.3% and -36.4% in [19] (setting [21]). Further, the inhibition was -17.6% and 10% in [19] (single agent, at 0.05 µM); 0.11% and -3.86% in assay [19] (single agent, at 5 µM). Moreover, the log fold change Tl+ flux was 0.00258 (inactive) in assay [7], 0.0252 (inactive) in assay [8], 0.0726 (inactive) in assay [9] and -0.00423 (inactive) in [10].
Consider `Cc1ccc(-n2nc(C(C)(C)C)cc2NC(=O)Nc2ccc(OCCN3CCOCC3)c3ccccc23)cc1`, for which the AC50 in [4] is 13.2 µM (active). Moreover, the call in [5], in assay [6], in assay [11] and in [12] was inactive.
Molecule `CC12CCC(CC1)C(C)(C)O2` came in with an inclusion score in [2] of 2.
As to `CNCCCN1c2ccccc2CCc2ccccc21`, the fluorescence ratio in assay [3] was 0.96 (inactive). In addition, the log fold change Tl+ flux was 0.022 (inactive) in assay [7], 0.144 (active) in assay [8], 0.123 (inactive) in [9] and -0.0879 (inactive) in assay [10].
